HT1080 IDH1KD tx: kills HT-1080 cells with IDH1 knockdown; Potency, µM (highest dose often 46.1 µM), for the others: at the highest dose activity, negative = toxicity, usual class: cytotoxic; HT-1080 IDH1 knockdown viability, ATP luminescence, 48 h; 360,000 compounds, 2% hits;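 further: potency means the concentration at half of the fitted maximal effect; 0% = DMSO wells and -100% = cell-free medium wells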
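Using the IDH1-knockdown HT-1080 line run in the same batch and compound series as the NT line, viability after 48 h at 37 °C was determined by CellTiter-Glo luminescence and expressed as % activity.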
IL-1B inflam inh: blocks inflammasome-driven IL-1 beta release | AID 743279 | 360,000 compounds, 4.7% hits | activity change, % at 57.5 µM | THP-1 LPS/ATP IL-1B secretion, AlphaLISA, 16 h; hits give low values; in the data active means activity change below about -50%; inconclusive means mostly about -30% to -49%
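Secreted IL-1B measured by AlphaLISA bead assay after 16 h compound exposure of THP-1 cells; compounds (final up to 57.5 uM) added 1 h before LPS (250 ng/mL) and ATP (1.25 mM) stimulation; lower signal means less secretion.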
TDP1 cell noCPT: qHTS for Inhibitors of human tyrosyl-DNA phosphodiesterase 1 (TDP1): qHTS in cells in absence of CPT. DT40 Tdp1-/- hTDP1 cells, no CPT, ATP luminescence, 48 h. Potency, µM (titrated, usually from 46.2 µM), for inactives: at the highest dose activity change, negative = growth inhibition, usual class: inhibitors. 420,000 compounds, 15% hits. AID 686978, 2013; further: potency means the concentration at half of the fitted maximal effect; nearly all actives have a fitted effect of over 55% in size
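Chicken DT40 Tdp1-/- cells stably complemented with human TDP1 were seeded at 400 cells/well with DMSO in place of 20 nM camptothecin. After compound pinning, cells grew at least 48 hr at 37 °C; viability read by CellTiter-Glo luminescence.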
HT1080-NT tox: kills 2HG-producing HT-1080-NT fibrosarcoma cells; HT-1080-NT fibrosarcoma viability, CellTiter-Glo ATP luminescence, 48 h; 360,000 compounds, 1.6% hits; Potency, µM (titrated, usually from 46.1 µM), for the others: at the top dose activity, negative = less viability, actives largely listed as cytotoxic; AID 686970;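 further: NT is the 2HG producing partner of a matched IDH1 knockdown line; potency means the concentration at half of the fitted maximal effect; 0% = DMSO-treated cells and -100% = media-only wells without cells; nearly all actives have a fitted effect of over 55% in size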
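HT-1080-NT fibrosarcoma cells (2HG-overproducing), 750 cells/well in RPMI with 5% FBS, dosed after 2 h and incubated 48 h at 37C. CellTiter-Glo luminescence normalized to DMSO and no-cell wells; concentration-response curves fitted and classed.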
TDP1 cell CPT: DT40-hTDP1 cell growth loss with CPT; Potency, µM (top dose mostly 46.2 µM), without a hit: at the highest dose activity change, negative = growth inhibition, most hits filed as inhibitors; 420,000 compounds, 12% hits; chicken DT40 Tdp1-/-;hTDP1 cells + 20 nM CPT, ATP luminescence, 48 h; further: potency means the concentration at half of the fitted maximal effect; nearly all actives have a fitted effect of over 55% in size
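Chicken DT40 Tdp1-/- cells stably complemented with human TDP1 were seeded at 400 cells/well in medium containing 20 nM camptothecin, exposed to pin-transferred compounds, and grown at 37 °C for at least 48 hr. Viability was read as ATP luminescence.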
An asterisk follows results filed as active; ? = inconclusive; . = not tested or not shown; [ ] = another dose, or the depositor's remark. Rows were chosen to be rich in hits. Some 19% of all compounds tested hit in one or more screens of this group. Unless noted, the call rests on the fitted dose curve; in most records, active means well fitted curve in the direction sought with a large enough effect; inconclusive means small, poorly fitted or top-dose-only effect, or another doubt; inactive means no such curve, though single readings can be large; an effect the other way counts as inactive or inconclusive. Unless noted, on the % scale 0 is the no-effect control and ±100 the full control effect.

SMILES | HT1080 IDH1KD tx | IL-1B inflam inh | TDP1 cell noCPT | HT1080-NT tox | TDP1 cell CPT
CCOc1cc(NC(=O)c2ccccn2)c(OCC)cc1NC(=O)c1ccccc1 | 12% | 3 | 21µM* | 18% | ?
COc1ccc(Nc2nc3c(S(=O)(=O)c4ccc(C)cc4)nnn3c3ccsc23)cc1Cl | . | . | -6% | . | 0%
CCCn1c(=O)c(C(=O)NCCc2ccc(OC)c(OC)c2)c(O)c2ccccc21 | -6% | 14 | ? | -6% | ?
Nn1c(Cc2cccc3ccccc23)nnc1SCc1c(Cl)cccc1Cl | -23% | -17 | 16µM* | ? | ?
CCOC(=O)C(=O)c1c(C)cc2ccccn12 | 19% | -12 | 8% | 19% | -14%
O=C(CNS(=O)(=O)c1ccc(Br)s1)N1CCC(N2CCCCC2)CC1 | 6% | 39 | -2% | 18% | -18%
Cc1ccc(-c2cn3c(n2)sc2cc(C(=O)NCCC4=CCCCC4)ccc23)cc1 | . | . | -27% | . | -9%
O=C(Nc1ccc(Cl)cc1)C1=Cc2cc(Cl)ccc2OC1 | 4% | -17 | 26µM* | 20% | 18µM*
CC(CC(=O)Nc1ccc(Cl)c(S(=O)(=O)N2CCOCC2)c1)c1ccccc1 (centres undefined) | -13% | -18 | ? | 18µM* | ?
CCOC(=O)[C@H]1[C@H]2COc3ccc(C)cc3[C@@H]2N2C(=O)CN(Cc3ccc(Cl)cc3)C(=O)[C@@]12C | 5% | 23 | 2% | -1% | -26%
CCc1cccc(NC(c2ccccc2)c2nnc(-c3ccccc3F)o2)c1 (centres undefined) | . | . | 21µM* | . | ?
Cn1c(N2CCN(C(c3ccccc3)c3ccccc3)CC2)nc2c1c(=O)[nH]c(=O)n2C | 3% | 48 | 18µM* | -1% | 21µM*
O=C1[C@@H](Oc2ccccc2)[C@@H](c2ccccc2)N1c1ccccc1 | 6% | 4 | -27% | 3% | -19%
Cc1ccc(C)c(C(O)c2ncc(-c3cccc(C(F)(F)F)c3)[nH]2)c1 (centres undefined) | ? | -54* | ? | -27% | ?
Nc1ncc(-c2ccccc2)c(-c2ccc(OCc3ccccc3)cc2O)n1 | ? | -103* | ? | ? | ?
CCOC(=O)c1c(C)n(CC(O)CN(C)C)c2cc(Br)c(OC)cc12 (centres undefined) | -12% | -79* | ? | 0% | 22%
O=C(NCCc1ccc(Cl)cc1)c1ccc2c(c1)N(Cc1cccc(Cl)c1)C(=O)c1ccccc1S2(=O)=O | . | . | 7.3µM* | . | ?
CCCCc1c(C)nc(Nc2ccc(OC)cc2)[nH]c1=O | 2% | 2 | 13µM* | 20% | ?
O=C(Nc1ccc2oc(-c3ccncc3)nc2c1)c1c(F)c(F)c(F)c(F)c1F | -18% | ? | 1.5µM* | -1% | 0.73µM*
CCN(CC(=O)Nc1ccccc1C(F)(F)F)C(=O)Cc1cccs1 | 0% | -6 | -15% | 11% | 2%
Cc1ccc(S(=O)(=O)N2CCc3cc4c(cc3C2C)OCCCO4)cc1 (centres undefined) | -7% | -14 | ? | ? | 18µM*
CCN(CC)c1ccc(S(=O)(=O)N2CCOCC2)cc1NC(=O)CNCc1cccc(Cl)c1 | -15% | -6 | 15µM* | 3%[9.24 µM] | 18µM*
COc1cccc(NC(=O)c2ccc(-c3ccc([N+](=O)[O-])cc3)o2)c1 | -1% | ? | ? | -21% | -29%
CCC(=O)Nc1ccc(S(=O)(=O)Nc2cccc(C)c2)cc1OC | ? | 33 | 12µM* | ? | ?
